Shown are actives, neighbours in structure and some others; about 28% of the full set was active somewhere.
CYP2C9 activ – activators of human CYP2C9. recombinant CYP2C9, luciferin-H conversion, luminescence; active compounds read high; factor 1 = untreated enzyme, 0 = blocked. 96,000 compounds, 1.4% hits. activation factor at 5 µM;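 active means activation factor of 2 or more for CYP2C9 at a 5 µM dose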;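 further: 0 = sulfaphenazole-blocked wells and 1 = vehicle-only wells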
Target sequence (P11712 whole entry, looked up): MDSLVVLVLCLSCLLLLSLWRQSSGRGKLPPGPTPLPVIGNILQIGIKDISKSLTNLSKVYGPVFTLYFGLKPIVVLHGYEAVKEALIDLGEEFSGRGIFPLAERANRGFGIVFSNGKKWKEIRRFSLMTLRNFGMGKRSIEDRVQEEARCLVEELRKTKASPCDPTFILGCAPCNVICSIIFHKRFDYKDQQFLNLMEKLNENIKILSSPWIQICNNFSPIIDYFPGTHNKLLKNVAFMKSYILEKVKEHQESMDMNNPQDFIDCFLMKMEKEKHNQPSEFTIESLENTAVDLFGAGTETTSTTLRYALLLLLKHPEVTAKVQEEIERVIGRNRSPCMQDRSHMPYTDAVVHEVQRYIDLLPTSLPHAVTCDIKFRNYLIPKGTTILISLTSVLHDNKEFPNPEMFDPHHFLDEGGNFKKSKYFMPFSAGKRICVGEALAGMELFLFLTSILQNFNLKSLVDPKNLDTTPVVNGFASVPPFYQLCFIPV
CYP2C19 inh – blocks human cytochrome P450 2C19 | CYP2C19 Supersomes, luciferin-H EGE luminescence, 30 min | inhibition, % at 5 µM | 96,000 compounds, 21% hits | AID 778;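 active means CYP2C19 inhibition above a set limit at 5 µM in the primary screen, cut at about 50% in these data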;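 further: plate controls were negative control wells for no effect and 2.5 mM tranylcypromine positive control for full effect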
CYP2C9 inhib – human CYP2C9 inhibition; P11712; CYP2C9 Supersomes, luciferin-H conversion, luminescence; inhibition, % at 5 µM; 96,000 compounds, 20% hits; AID 777;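 active means blocking of liver enzyme CYP2C9 beyond about 50% at 5 µM, limit read from the data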
Mac1 fbg enh – increases human CD11b/CD18 adhesion to fibrinogen; activation, % at 10 µM; 93,000 compounds, 0.07% hits; K562 CD11b/CD18 adhesion to fibrinogen, ATPlite luminescence; P05107+P11215;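 active means 10 µM primary screen giving 50% or more activity, confirmed by 40% or more on retest at that dose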
Mac1 fbg inh – blocks human CD11b/CD18 adhesion to fibrinogen; P05107+P11215; K562 CD11b/CD18 adhesion to fibrinogen, ATPlite luminescence; Mn2+ added to activate the integrin; inhibition, % at 10 µM; 93,000 compounds, 0.54% hits;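 active means primary inhibition of 50% or more at 10 µM, then 40% or more on retest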
CYP2C19 act – cytochrome P450 2C19 (human) activation. recombinant CYP2C19, luciferin-H EGE luminescence; active compounds read high; 0 = fully inhibited enzyme, 1 = untreated enzyme. P33261. activation factor at 5 µM. 96,000 tested, under 10 active;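 active means activation factor of at least 2 at 5 µM in the primary screen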;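 further: 0 = wells with 2.5 mM tranylcypromine and 1 = vehicle-only wells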
Numbers without * were called inactive; nt = no result shown.

SMILES | CYP2C9 activ | CYP2C19 inh | CYP2C9 inhib | Mac1 fbg enh | Mac1 fbg inh | CYP2C19 act
Cc1c(C(N)=O)sc2ncn(CC(=O)OC(C)C)c(=O)c12 | 0.9 | 4 | 8 | -2 | 0 | 1
COc1ccc(S(=O)(=O)CCc2nc3ccccc3s2)cc1 | 0.9 | 76* | 9 | -5 | 13 | 0.2
CCOC(=O)c1c(-c2ccccc2)csc1NC(=O)/C(C#N)=C/c1ccc(O)c(OC)c1 | nt | nt | nt | 14 | 29 | nt
CC(C)(C)OC(=O)CN1C(=O)C(Sc2n[nH]c(-c3ccccc3)n2)CCc2ccccc21 (stereo unspecified) | 0.4 | 69* | 55* | nt | nt | 0.3
O=C1C(=O)N(CNc2ccccn2)c2ccccc21 | 1.1 | 9 | -5 | nt | nt | 0.9
O=C(O)c1cn(-c2ccc(F)c(F)c2)c2c(F)c(F)c(F)c(F)c2c1=O | 0.9 | 9 | 7 | nt | nt | 0.9
CCn1c(=O)c(C(=O)CN2CCOCC2)c(N)n(Cc2ccccc2)c1=O | 1.2 | -19 | -18 | -2 | 26 | 1.2
CCOc1ccc(NC(=O)CSc2nnc(CCNC(=O)c3ccc(OC)cc3)n2C)cc1 | 0.4 | 33 | 57* | 2 | -19 | 0.7
Cc1ccc(/C=C2\C(=O)Nc3ccccc32)o1 | nt | nt | nt | -2 | 6 | nt
O=[N+]([O-])c1ccc(N/N=C/c2c[nH]c3ccccc23)cc1 | 0.4 | 14 | 58* | nt | nt | 0.9
CCOC(=O)c1cnn(-c2ccccc2)c1N | 1 | 10 | 3 | -2 | -22 | 0.9
Nc1ncnc2nc(SCc3ccc(Cl)cc3Cl)[nH]c12 | 0.4 | 67* | 59* | 2 | 3 | 0.3
COc1ccccc1C(=O)NCC(c1cccnc1)N(C)C (stereo unspecified) | 0.5 | 35 | 50* | 3 | 21 | 0.7
COc1cc(/C=C2/SC(=S)NC2=O)ccc1OS(=O)(=O)c1ccc(C)cc1 | nt | nt | nt | -5 | 92* | nt
CCCOc1ccc(C(=O)N2CCN(c3ccc(NC(=O)CC)cc3Cl)CC2)cc1 | 0.1 | 96* | 86* | 5 | 11 | 0
COc1cc(Cl)c(S(=O)(=O)NCCN2CCOCC2)cc1Cl | 2* | 82* | -99 | -2 | -4 | 0.2
COc1ccc(S(=O)(=O)C(C#N)c2nc3ccccc3nc2N2CCCC(C)C2)cc1 (stereo unspecified) | 0.1 | 86* | 93* | nt | nt | 0.1
COc1ccc(NC(=O)C2CCCN2S(=O)(=O)c2ccc3c(c2)CCC(=O)N3)cc1 (stereo unspecified) | 0.1 | 31 | 90* | 10 | -7 | 0.7
Cc1ccc(C(=O)Nc2cccc(N(C)S(C)(=O)=O)c2)cc1S(=O)(=O)Nc1ccccc1 | 0.3 | 46 | 72* | -4 | 4 | 0.5
CC(NS(=O)(=O)c1ccc(Br)cc1)C(c1cccs1)N1CCN(C)CC1 (stereo unspecified) | 1 | 100* | -2 | 4 | 1 | 0
Clc1ccc(/C=C/c2nc3ccccc3[nH]2)c(Cl)c1 | 0.9 | 32 | 14 | -11 | 41 | 0.7
CCc1cc2c(NCc3ccco3)ncnc2s1 | 0.6 | 50* | 41 | 3 | 27 | 0.5
CC1Cc2ccccc2N1C(=O)CSc1nnc(-c2ccccc2)c(-c2ccccc2)n1 (stereo unspecified) | 0 | 85* | 100* | nt | nt | 0.2
C1=C(CCNc2ncnc3c2[nH]c2ccccc23)CCCC1 | nt | nt | nt | -9 | 100* | nt
O=S(=O)(c1ccc(N2CCCC2c2nc3ccccc3s2)nc1)N1CCOCC1 (stereo unspecified) | 0.1 | 89* | 86* | -3 | 0 | 0.1
SMILES | CYP2C9 activ | CYP2C19 inh | CYP2C9 inhib | Mac1 fbg enh | Mac1 fbg inh | CYP2C19 act
CCOC(=O)CCP(=O)(O)C(O)c1ccc(OC)cc1 (stereo unspecified) | 0.9 | 0 | 6 | 4 | 30 | 1
O=C(c1cccc(F)c1)N1CCC(N2CCOCC2)CC1 | 0.9 | 56* | 11 | -5 | -7 | 0.4
Brc1ccc(CSc2nnc(-c3cnccn3)n2Cc2ccco2)cc1 | 0.5 | 22 | 46 | 1 | -24 | 0.8
Cc1ccc(C(=O)C2CCN(CC(=O)Nc3ccc(N(C)C)cc3)CC2)cc1 | 0.6 | 15 | 39 | -2 | 0 | 0.8
COc1ccc(Br)cc1/C=c1\sc2nc(-c3ccco3)nn2c1=O | 0.4 | 62* | 61* | 121 | -7 | 0.4
COC(=O)C(C(=O)OC)C(C[N+](=O)[O-])c1ccc(O)c(OC)c1 (stereo unspecified) | nt | nt | nt | -3 | 18 | nt
FC(F)(F)C1=CC(c2ccc(Br)cc2)=NCCN1 | 0.9 | 10 | 11 | -3 | -21 | 0.9
CCOC(=O)Nc1nnc(CCc2ccccc2)s1 | 0.4 | 44 | 62* | -2 | -12 | 0.6
CCCC(=O)Nc1ccccc1-c1nnn(CC(=O)Nc2ccc(OC)cc2)n1 | 0.7 | 20 | 33 | 4 | -6 | 0.8
COC(=O)c1ccccc1NC(=S)NC(=O)c1cccc2ccccc12 | 1.2 | 16 | -18 | 8 | 10 | 0.8
CCOc1ccc2cc(C#N)c(SCC(=O)NC(C)CC)nc2c1 (stereo unspecified) | 0.5 | -5 | 54* | 4 | 11 | 1
Cc1ccc(N2CN=c3s/c(=C\c4ccccn4)c(=O)n3C2)cc1 | 1 | 4 | 1 | 0 | -2 | 1
c1nc2nc3c(c(N4CCOCC4)n2n1)CCCC3 | 1 | 1 | -3 | -3 | 2 | 1
CCCCOCCCNC(=O)c1ccc(OCC)cc1 | 0.9 | 14 | 5 | -3 | -2 | 0.9
COCCn1nnnc1CN(Cc1ccco1)Cc1cc2cc3c(cc2[nH]c1=O)OCO3 | 1 | 10 | -4 | nt | nt | 0.9
COc1ccc(N(CC(=O)NCc2cccs2)S(=O)(=O)c2c(C)nn(C)c2C)cc1 | 0.7 | 72* | 32 | 0 | 5 | 0.3
CCCC(=O)CN1C(=O)C2(OCCO2)c2ccccc21 | 0.9 | 6 | 11 | 0 | 6 | 0.9
CCC(C)Nc1c2c(nc3c(-c4ccccc4)c(C)nn13)CCC2 (stereo unspecified) | 0.7 | 4 | 28 | nt | nt | 1
CCc1ccc2c(COC(=O)c3n[nH]c4ccccc34)cc(=O)oc2c1 | 0.2 | 58* | 81* | -3 | 7 | 0.4
CC(C)(Oc1ccc(Cl)cc1)C(=O)OCC(=O)N1CCCC1 | 0.9 | 28 | 10 | -2 | 3 | 0.7
CCCCNC(=O)C1CC(=O)N(c2ccc(OC)cc2)C1c1ccc(OC)cc1 (stereo unspecified) | 0.8 | 29 | 17 | nt | nt | 0.7

Screens as filed in PubChem.
